# Source: the supplement of paper PMC12350171
# Where a name gives a salt, the structure may show the parent alone. Values without a mark were called inactive.
# Tests used:
# Conditions in all cases: 20 µM
# [1] = test system: Salmonella enterica typhimurium; assay: growth AUC normalised to DMSO control (fraction of control); higher = less growth inhibition, active = hit call of the paper
# In short: (§1)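 Pathogens were passaged twice under anaerobic conditions, then inoculated into pre-reduced mGAM plates at a starting OD578 of 0.01, with compound at 20 μM and 1% DMSO, and sealed with breathable membranes. For Haemophilus parainfluenzae, the medium was supplemented with hemin and NAD. OD578 was read every hour for 24 h in three biological replicates. Growth-curve AUC was calculated by the trapezoidal rule up to the exponential-to-stationary transition and normalised to DMSO controls on the same plate.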
# [2] = test system: Shigella flexneri; assay: as above
# In short: as §1
# [3] = test system: Vibrio cholerae; assay: as above
# In short: as §1
# [4] = test system: Yersinia pseudotuberculosis; assay: as above
# In short: as §1
# [5] = test system: P. vulgatus RND KO; assay: growth AUC normalised to DMSO control (median) (fraction of control); higher = less growth inhibition, active = hit call of the paper
# In short: (§2)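 Anaerobic growth was tracked hourly at OD578 for 24 h in 96-well plates of mGAM seeded at OD578 0.01 with each approved-drug library compound at 20 μM and 1% DMSO. Strains had first been passaged twice overnight without oxygen. Three biological replicates were run. The reported median is the area under the curve, calculated by the trapezoidal rule on curves truncated at entry into stationary phase and normalised to vehicle wells on the same plate.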
# [6] = test system: P. vulgatus WT; assay: as above
# In short: as §2
# [7] = test system: S. enterica typhimurium WT; assay: as above
# In short: as §2
# [8] = test system: S. enterica typhimurium tolC KO; assay: as above
# In short: as §2
# 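Throughout, for growth AUC normalised to DMSO control (median): active when median AUC fell below 0.1.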
SMILES,growth AUC normalised to DMSO control [1],growth AUC normalised to DMSO control [2],growth AUC normalised to DMSO control [3],growth AUC normalised to DMSO control [4],growth AUC normalised to DMSO control [5],growth AUC normalised to DMSO control [6],growth AUC normalised to DMSO control [7],growth AUC normalised to DMSO control [8]
CSc1ccc2c(c1)N(CCC1CCCCN1C)c1ccccc1S2 (stereo unspecified) [Thioridazine hydrochloride],0.978,1,0.957,0.975,0.88,0.796,0.99,0.957
CN(C)C(=N)NC(=N)N [Metformin hydrochloride],1,1.01,1.02,0.983,1.01,0.996,1,1
CO/N=C(\C(=O)N[C@@H]1C(=O)N2C(C(=O)O)=C(COC(N)=O)CS[C@H]12)c1ccco1 [Cefuroxime sodium salt],0.0484 (active),0.0576 (active),0.0553 (active),0.0424 (active),0.011 (active),0.0132 (active),0.342,0.00393 (active)
N=c1nc(N2CCCCC2)cc(N)n1O [Minoxidil],1,1.03,1.01,0.974,0.992,1.01,0.981,1.01
CCN(CC)C(=O)Nc1ccc(OCC(O)CNC(C)(C)C)c(C(C)=O)c1 (stereo unspecified) [Celiprolol hydrochloride],0.995,0.992,0.99,1.01,0.997,1.01,0.994,0.994
OC(Cn1cncn1)(Cn1cncn1)c1ccc(F)cc1F [Fluconazole],1.01,1.03,1.04,1.01,1.01,1.06,1.01,1
CC(=O)OCC1=C(C(=O)O)N2C(=O)[C@@H](NC(=O)Cc3cccs3)[C@H]2SC1 [Cephalothin sodium salt],0.00459 (active),0.025 (active),0.0489 (active),0.0158 (active),0.00752 (active),0.0068 (active),0.00336 (active),0.00338 (active)
Nc1nc(=O)[nH]cc1F [Flucytosine],0.983,0.968,0.961,1.01,0.996,0.991,1,0.965
CC[C@H](C)C(=O)O[C@H]1C[C@H](O)C=C2C=C[C@H](C)[C@H](CC[C@@H](O)C[C@@H](O)CC(=O)O)[C@H]21 [Pravastatin],1.04,1.08,1.09,1.02,1.05,1.06,1.02,1.01
CCN(CC)CCOC(=O)C(Cc1cccc2ccccc12)CC1CCCO1 (stereo unspecified) [Nafronyl oxalate],0.985,0.977,0.943,0.992,0.993,0.989,0.994,0.959
COc1cc2ncnc(Nc3ccc(F)c(Cl)c3)c2cc1OCCCN1CCOCC1 [Gefitinib],1.01,1.02,1,0.983,1.07,1.07,1.01,0.928
CCCCNc1c(C(=O)OCC)c(C)nc2c1cnn2CC [Tracazolate hydrochloride],1,1.03,1.04,0.996,0.978,0.983,0.999,0.952
CNC(=C[N+](=O)[O-])NCCSCc1csc(CN(C)C)n1 [Nizatidine],0.998,0.989,0.997,1,1.03,1.04,1.02,0.989
CN(C)c1nc(N(C)C)nc(N(C)C)n1 [Altretamine],1.01,1.06,1.05,1.02,1.01,0.998,1,0.99
CCC(=O)OCC(=O)[C@@]1(OC(=O)CC)[C@H](C)C[C@H]2[C@H]3[C@H]([C@@H](O)C[C@@]21C)[C@@]1(C)C=CC(=O)C=C1C[C@H]3Cl [Alclometasone dipropionate],1,0.974,0.999,1.01,1.03,1.04,1,1
CN(C)CCOC(=O)C(c1ccccc1)C1(O)CCCC1 (stereo unspecified) [Cyclopentolate hydrochloride],1.02,1.01,1,1.02,0.98,0.993,0.999,1
O=C(O)CCc1nc(-c2ccccc2)c(-c2ccccc2)o1 [Oxaprozin],1.02,1.02,1.01,0.994,1,1.05,1,1
CCc1nn(CCCN2CCN(c3cccc(Cl)c3)CC2)c(=O)n1CCOc1ccccc1 [Nefazodone hydrochloride],1,0.985,0.932,1.01,0.928,0.922,1,0.894
CC[C@@]1(O)C(=O)OCc2c1cc1n(c2=O)Cc2cc3c(CN(C)C)c(O)ccc3nc2-1 [Topotecan],1.05,1.04,1.03,1.02,1.01,1.02,1.02,0.983
NC[C@@H]1O[C@H](O[C@H]2[C@@H](O)[C@H](O[C@@H]3[C@@H](O)[C@H](N)C[C@H](N)[C@H]3O[C@H]3O[C@H](CN)[C@@H](O)[C@H](O)[C@H]3N)O[C@@H]2CO)[C@H](N)[C@@H](O)[C@@H]1O [Neomycin sulfate],1.01,1.04,1.05,1,1.02,1.01,0.999,1.03
COC(=O)Nc1nc2ccc(SC(C)C)cc2[nH]1 [Methiazole],1.01,1,0.999,1.01,0.992,1.04,0.997,0.994
C[C@H](CS)C(=O)N1CCC[C@H]1C(=O)O [Captopril],1.01,1.03,0.995,1.01,1.01,1.06,0.991,1.01
CC(c1cc2ccccc2s1)N(O)C(N)=O (stereo unspecified) [Zileuton],0.987,0.986,1,0.931,1.01,0.985,1,0.993
CC(=O)[C@H]1CC[C@H]2[C@@H]3C=CC4=CC(=O)CC[C@@]4(C)[C@@H]3CC[C@]12C [Dydrogesterone],1,0.986,0.99,1.01,1.02,1.04,1.01,0.909
O=C(NCC(O)CO)c1c(I)c(C(=O)NCC(O)CO)c(I)c(N(CCO)C(=O)CO)c1I (stereo unspecified) [Ioversol],1.01,1.03,1.07,1.03,1.03,1.03,1,1.01
CC(NCCc1ccc(O)cc1)C(O)c1ccc(O)cc1 (stereo unspecified) [Ritodrine hydrochloride],1.01,1.02,0.999,1,1,1.01,1,0.997
CCCCC(=O)O[C@H]1CC[C@H]2[C@@H]3CCc4cc(O)ccc4[C@H]3CC[C@]12C [Estradiol Valerate],1.05,1.05,1.08,1.01,1,1.07,0.998,1
